Values joined by “and” are separate entries in the source; they are usually repeats but may differ in a detail not shown here. Identical values can stand only once. About 79,000 compounds went through this panel and 15% of them were active in at least one assay; those are over-represented in the sample as a whole. Active and inactive are the calls of the source. Cut-off read from the data, not from the text of the source: active = growth inhibition above about 70%; inactive = the rest.
Tests used:
[1] = NCI Yeast Anticancer Drug Screen. Data for the rad50 strain (AID 155);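 note: 0% = growth of vehicle-only cultures of the same strain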; conditions: S. cerevisiae rad50 strain growth inhibition, stronger effect = higher value; at 50.0 µM unless noted
Method in brief: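 Relative growth inhibition (compound vs vehicle) was measured in yeast with a defined repair-gene alteration.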

[2] = NCI Yeast Anticancer Drug Screen. Data for the mec2-1 strain (AID 157); conditions: S. cerevisiae mec2-1 strain, stronger effect = higher value; at 50.0 µM unless noted
Method in brief: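 Growth inhibition is read against vehicle-treated controls after compound exposure of the mec2-1 yeast strain, which is defective in DNA damage repair or cell cycle control.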

[3] = NCI Yeast Anticancer Drug Screen. Data for the sgs1 mgt1 strain (AID 161);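 note: 0% = growth of cultures given vehicle only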; conditions: S. cerevisiae sgs1 mgt1 strain, stronger effect = higher value; at 50.0 µM unless noted
Method in brief: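 This yeast growth screen uses a strain with defined DNA-repair lesions; compound-treated growth is compared with vehicle-treated growth.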

[4] = NCI Yeast Anticancer Drug Screen. Data for the cln2 rad14 strain (AID 165);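 note: 0% = growth equal to vehicle treated cultures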; conditions: S. cerevisiae cln2 rad14 strain, stronger effect = higher value; at 50.0 µM unless noted
Method in brief: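 Growth inhibition, relative to vehicle-treated controls, is the read-out. The test organism is a yeast strain with defined genetic alterations, cln2 rad14.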

[5] = NCI Yeast Anticancer Drug Screen. Data for the bub3 strain (AID 167); conditions: S. cerevisiae bub3 mutant strain, stronger effect = higher value; at 50.0 µM unless noted
Method in brief: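 Screening used yeast with an engineered genetic alteration affecting cell cycle control. Compound-exposed cultures were compared with vehicle cultures, and reduced growth was taken as inhibition.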

[6] = NCI Yeast Anticancer Drug Screen. Data for the mlh1 rad18 strain (AID 175); conditions: S. cerevisiae mlh1 rad18 strain growth inhibition, stronger effect = higher value; at 50.0 µM unless noted
Method in brief: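 Cells of a genetically altered yeast strain, deficient in DNA damage repair, were treated with compound. Their growth was then compared with that of vehicle-treated cultures to give inhibition.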

Measured: growth inhibition

CCC[CH2][Sn]1([CH2]CCC)[O]C2C(CO)OC(n3c(Br)c(C#N)c4c(N)ncnc43)C2[O]1 (centres undefined)
active: [1] 98.4% | [2] 98.5% | [3] 98.7% | [4] 98.7% | [5] 97.7% | [6] 98%

O=C(O)CCCn1nnc2c(=O)[nH][nH]c(=O)c21
inactive: [1] 7.3% | [2] 5.65% | [3] 4.4% | [4] -7.75% | [5] -0.25% | [6] 11.6%

CC1CC1C(N)C1CC1C (centres undefined)
inactive: [1] 10.3% | [2] 3.15% | [3] -1.95% | [4] 23.9% | [5] 10.8% | [6] 8.3%

NN1CCN(CCO)CC1
inactive: [1] -0.1% | [2] -39.6% | [3] -3.3% | [4] 12.2% | [5] -4% | [6] 21.6%

Cc1ccc(C(=O)O)cc1
inactive: [1] 2.95% | [2] -17% | [3] 0.65% | [4] -15.6% | [5] 8.85% | [6] -2.2%

CCCc1ccc(C)c(CCC)c1O
inactive: [1] -5.95% | [2] -10.9% | [3] -5.1% | [4] -17.3% | [5] -4.05% | [6] 4%

CCOc1ccc(C(=O)C[N+]2(CCc3ccccc3)CCOCC2)cc1
inactive: [1] -12.9% | [2] 6.3% | [3] 11.6% | [4] 6.2% | [5] -0.7% | [6] 41%

O=c1[nH]cnc2c1ncn2C1CCCO1 (centres undefined)
inactive: [1] -14.2% | [2] -3.3% | [3] -2.9% | [4] -24.1% | [5] 17.4% | [6] 0.9%

CC1=CC(=O)[C@@H](O)[C@@]2(C)C1C[C@H]1OC(=O)[C@H](C/C=C(/C)C(C)C)[C@H]3C(C)C(O)C4(O)OC[C@@]31C42 (some centres undefined)
active: [1] 76.8% | [2] 77.9% | [3] 72% | [4] 81.7% | [5] 80% | [6] 76.5%

O=C(OCc1ccccc1)C1CCN1C(c1ccccc1)c1ccccc1 (centres undefined)
inactive: [1] 7.85% | [2] 13.5% | [3] 5.5% | [4] -25.6% | [5] 11.2% | [6] -7.8%

N/N=C1\C(=O)N(c2ccc(Cl)c(Cl)c2)C(=O)C1C(=O)Nc1ccc(Cl)c(Cl)c1 (centres undefined)
inactive: [1] -7.35% | [2] -19.4% | [3] -20.6% | [4] -16.4% | [5] -29.6% | [6] -31.1%

CN1c2ccccc2C(=O)N2C(=O)CCC21C (centres undefined)
inactive: [1] -38.9% | [2] -15.4% | [3] -20.7% | [4] -14.2% | [5] -13.4% | [6] -11.1%

O=C(c1ccc(Cl)cc1)c1ccccc1C(=O)c1ccc(Cl)cc1
inactive: [1] 0.8% | [2] -12.1% | [3] 6.6% | [4] -4.45% | [5] 23% | [6] 15.1%

O=S1(=O)C2C=CC1C(Br)C(Br)CC2 (centres undefined)
inactive: [1] -9.4% | [2] 13.9% | [3] 26.8% | [4] 12% | [5] -0.15% | [6] 20.4%

COC(=O)C(=O)C(C(=O)C=C(C)C)C(=O)C(=O)Nc1ccc(C)cc1C (centres undefined)
inactive: [1] -4.9% | [2] -17.5% | [3] -3.55% | [4] 11.2% | [5] -18.6% | [6] -29.6%

CC1(C)CC([NH-])(C(=O)O)CC(C)(C)N1O.CC1(C)CC([NH-])(C(=O)O)CC(C)(C)N1O.[Zn+2]
inactive: [1] -1.45% | [2] -17.1% | [3] -2.25% | [4] -41.9% | [5] 1.5% | [6] -7.4%

NC(=S)N/N=C/c1ccc([N+](=O)[O-])s1
inactive: [1] 9.65% | [2] 1.1% | [3] 19.9% | [4] 25.1% | [5] 22% | [6] 32.5%

CCC(c1cccc(C(=O)O)c1)C(C(C)=O)c1ccc(O)cc1 (centres undefined)
inactive: [1] 0.8% | [2] -20.5% | [3] -6.1% | [4] -22.5% | [5] 4% | [6] -5.05%

COC(=O)c1c(C)nc(C)c(N=O)c1-c1ccccc1C(F)(F)F
inactive: [1] 6.4% | [2] 5.5% | [3] 7.45% | [4] 20.1% | [5] 12.4% | [6] -44.6%

FC(F)(F)C1CCCCC1[Si](C1CCCCC1C(F)(F)F)C1CCCCC1C(F)(F)F (centres undefined)
inactive: [1] 32.8% | [2] -11.2% | [3] 13.7% | [4] 10.5% | [5] -5.55% | [6] 5.7%

COc1cc([N+](=O)[O-])c(S(=O)(=O)O)cc1NS(=O)(=O)c1ccc(C)cc1
inactive: [1] 7.8% | [2] 16.6% | [3] 22% | [4] 3.95% | [5] 1.4% | [6] 10.2%

COc1ccc2occ(CCC(=O)O)c2c1
inactive: [1] 6.4% | [2] -0.75% | [3] -2.25% | [4] -25.9% | [5] -1.1% | [6] 6.9%

CCCCN1CCC(N)=NC1=O
inactive: [1] 10.1% | [2] -24.9% | [3] -9.1% | [4] 9.2% | [5] -5.6% | [6] -4.15%

CCOC(=O)c1cc(C)ncc1N
inactive: [1] 9.85% | [2] 7.4% | [3] -7.1% | [4] 13.2% | [5] -0.95% | [6] 3.3%

COc1ccc2[nH]c3c(C)c4c(c(C)c3c2c1)CN(C)C=C4
inactive: [1] 45.6% | [2] 48.2% | [3] 62.7% | [4] 21.2% | [5] 65.8% | [6] 8.95%

COC(=O)c1cccc(C(=O)OC)c1
inactive: [1] -33.1% and 14.2% | [2] -3.45% and -1.6% | [3] -14.4% and 18.8% | [4] 5.2% and -1.7% | [5] -1.9% and 19.4% | [6] 3.75% and 15.4%

CCc1ccc(O)cc1O
inactive: [1] -18.4% | [2] -12.9% | [3] -43.1% | [4] 10.7% | [5] -30.6% | [6] -4.6%

O=C(CC1(O)C(=O)Nc2ccc(Br)cc21)c1ccc2c(c1)OCO2 (centres undefined)
inactive: [1] 2.7% | [2] 5.35% | [3] 11.4% | [4] -6.5% | [5] 36.5% | [6] -1.15%

Cc1cc2cccc(Cl)c2nc1C(=O)c1ccccc1
inactive: [1] -9.3% | [2] -12.3% | [3] -9.3% | [4] 22.4% | [5] -7.4% | [6] -12.6%

CC(=O)C(CCC#N)(CCC#N)C(C)=O
inactive: [1] -18.6% | [2] -24.6% | [3] -4.8% | [4] -5.95% | [5] -1.45% | [6] -16.1%

O=C(Cc1csc(-c2nc(CC(=O)NNc3ccccc3)cs2)n1)NNc1ccccc1
inactive: [1] 12.7% | [2] -3.4% | [3] -27.9% | [4] -38.4% | [5] 2.75% | [6] -12.6%

Cc1ccc(N[P+](c2ccccc2)(c2ccccc2)c2ccccc2)cc1.[Cl][Fe]([Cl])([Cl])[Cl]
inactive: [1] 44.1% | [2] 3% | [3] 22.9% | [4] -8.4% | [5] 11.7% | [6] 12.6%

COc1ccc(OC(C)C(=O)O)c2c(=O)ccccc12 (centres undefined)
inactive: [1] 13.9% | [2] 10.7% | [3] -5.2% | [4] 25.2% | [5] 5.7% | [6] 22.1%

COc1nc2nccnc2c(=O)n1C
inactive: [1] -18.2% | [2] -4.65% | [3] -16.5% | [4] 14.4% | [5] -7.55% | [6] -3.3%

O=S(=O)(Cc1nc2ccccc2[nH]1)Cc1nc2ccccc2[nH]1
inactive: [1] -3.4% | [2] 4.25% | [3] 14.8% | [4] -7.25% | [5] 4.95% | [6] 9.3%

COc1ccccc1NC(=O)Oc1c(C(C)C)cccc1C(C)C
inactive: [1] -5.35% | [2] 5.75% | [3] -3.7% | [4] -1.1% | [5] 20% | [6] -17.4%

CC(C)=CC1(C)/C(=N\O)C(C)(CC(C)C)C(=O)N1O (centres undefined)
inactive: [1] -7.15% | [2] -15.2% | [3] -11.8% | [4] -2.2% | [5] -5.65% | [6] -19.4%

N/N=C1\C(=O)N(C2CCCCCC2)C(=O)C1C(=O)NC1CCCCCC1 (centres undefined)
inactive: [1] -13.3% | [2] -32.6% | [3] -7.2% | [4] -68.7% | [5] -18.8% | [6] -26.2%

C/C(CCc1ccccc1)=N\NC(N)=S
inactive: [1] 7.1% | [2] 0.95% | [3] 9.55% | [4] -35.1% | [5] -5.5% | [6] 10.3%

Reference: PubChem BioAssay (NCI)
